Rows were chosen to be rich in hits. Some 4.1% of all compounds tested hit in one or more screens of this group.
hcDAF-12 act = activates DAF-12 receptor from parasite H. contortus | activation, % at 6.8 µM | HEK293 hcDAF-12 lit1-tk-luc reporter, luminescence; 0% DMSO, 100% Δ7-dafachronic acid | hit rate 1.4% among 370,000;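 active = activation above the mean of all tested compounds plus 3 SD, cut at about 5.5% in these data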
ssDAF12 agonist = S. stercoralis DAF-12 activation, primary screen; AID 652126; hit rate 1% among 370,000; activation, % at 6.8 µM; HEK293 ssDAF-12/GRIP1 lit1-tk-luc reporter, luminescence; % of 3 µM dafachronic acid response;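 active = activation above the mean over all tested compounds plus 3 SD, cut at about 0.9% in these data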
hgDAF-12 ag = hgDAF-12 agonism, primary luciferase screen; HEK293 GAL4-hgDAF12 UAS-luciferase reporter, agonist luminescence; normalized to butyrate control; activation, % at 6.8 µM; hit rate 1.8% among 370,000; AID 687014;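 active = activation above a cutoff set at the mean of all screened compounds plus 3 SD, cut at about 10% in these data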
DAX1 inh-1 = blocks DAX1 repression of SF-1 activated StAR promoter. inhibition, % at 6.8 µM. hit rate 1.1% among 370,000. AID 652010. HEK293T StAR-luciferase reporter, SF-1/DAX-1 repression relief;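 active = inhibition above the mean over all tested compounds plus 3 SD, cut at about 3.6% in these data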;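 note: higher inhibition means more luminescence from relief of DAX-1 repression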
DAX1 inh-2 = inhibitors of human orphan nuclear receptor DAX1 (NR0B1); hit rate 0.99% among 340,000; HEK293 Gal4-DAX1 luciferase reporter, luminescence; inhibition, % at 6.75 µM; AID 504766; P51843;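 active = inhibition above the mean over all tested compounds plus 3 SD, cut at about 4.2% in these data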;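 note: inhibition shows as a rise in luminescence from relieved DAX1 repression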
Target sequence (P51843 207-470 limits assumed): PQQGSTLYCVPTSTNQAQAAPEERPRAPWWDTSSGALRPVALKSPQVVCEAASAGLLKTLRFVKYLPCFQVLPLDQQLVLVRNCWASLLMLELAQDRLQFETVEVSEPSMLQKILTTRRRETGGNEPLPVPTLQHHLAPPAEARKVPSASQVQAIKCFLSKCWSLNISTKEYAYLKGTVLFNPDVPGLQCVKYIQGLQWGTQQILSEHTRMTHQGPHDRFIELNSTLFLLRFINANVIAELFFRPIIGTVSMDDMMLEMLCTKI
DAX1 inh confirm = confirmation of human DAX1 (NR0B1) inhibitors; hit rate 87% among 2,400; inhibition, % at 6.8 µM; shares compounds with DAX1 inh-1; HEK293T StAR-promoter luciferase reporter, SF-1/DAX-1 repression;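 active = inhibition above the average of every tested compound plus 3 SD, cut at about 3.8% in these data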;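 note: active compounds raise luminescence by relieving repression of the StAR reporter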
SF1 AF2mut Luc = counter-screen for DAX1 inhibitors: nonselective inhibitors with SF-1 AF2 mutant; shares compounds with DAX1 inh-1; HEK293 StAR-luciferase, luminescence; inhibition, % at 6.8 µM; hit rate 78% among 2,400; AID 652136;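 active = inhibition above the mean of all tested compounds plus 3 SD, cut at about 3% in these data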
LXRb hcDAF ctr = counter-screen for hcDAF-12 agonists: agonists of human LXR-beta | shares compounds with hcDAF-12 act | HEK293 Gal4-LXR tk-luc reporter, luminescence, 24 h; normalized: DMSO 0%, positive control 100% | activation, % at 6.8 µM | 3,400 tested, under 10 active | AID 743027;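 active = mean percent activation of the reporter above a cutoff set as the average over tested compounds plus their standard deviation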
hcDAF12 ag = hcDAF-12 agonism, confirmation assay | HEK293 hcDAF-12 lit1-tk-luc reporter, luminescence; % of Δ7-dafachronic acid response | activation, % at 6.8 µM | hit rate 61% among 3,400 | shares compounds with hcDAF-12 act;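 active = mean activation across triplicate tests above the threshold derived from the earlier primary screen, cut at about 5.5% in these data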
hgDAF12 ag = confirmation of H. glycines DAF-12 agonists. shares compounds with hgDAF-12 ag. HEK293 GAL4-hgDAF12 luciferase reporter, agonist mode; percent of butyrate response. activation, % at 6.8 µM. hit rate 80% among 3,300. AID 743050;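 active = mean activation over triplicate wells above the hit cutoff derived from the earlier primary screen, cut at about 11% in these data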
LXRb DAF12 ctr = counter-screen for DAF-12 agonists: agonists of human LXR-beta; activation, % at 6.8 µM; HEK293 Gal4-LXR luciferase reporter, 24 h; 3,300 tested, under 10 active; AID 743051; shares compounds with hgDAF-12 ag;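 active = mean activation of the triplicate above a set limit carried over from the primary screen, none filed active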
Hits are given with their value; n = inactive; x = not tested or not shown.

SMILES	hcDAF-12 act	ssDAF12 agonist	hgDAF-12 ag	DAX1 inh-1	DAX1 inh-2	DAX1 inh confirm	SF1 AF2mut Luc	hgDAF12 ag	LXRb DAF12 ctr	others
N#C/C(=N\Nc1ccccc1[N+](=O)[O-])C(=N)N1CCCCC1	7.9	1.0	14	8.0	7.4	14	8.1	18	n	LXRb hcDAF ctr=n;hcDAF12 ag=8.6
C1=C(c2cn(-c3nc4ccccc4s3)nn2)CCCC1	11.9	n	20.4	11.5	x	12.0	5.8	20.1	n	LXRb hcDAF ctr=n;hcDAF12 ag=8.5
Nc1nc(-c2ccc3ccccc3c2)cs1	6.4	n	18	12	n	9.9	7.5	15	n
N#C/C(=N/Nc1ccc([N+](=O)[O-])cc1)C(=N)N1CCCCC1	6.4	1.6	20	5.5	8.1	8.2	3.2	21	n
COc1cccc(OC)c1C(=O)Nc1cccc(-c2ccc(N3CCOCC3)nn2)c1	n	n	13.9	5.1	n	4.0	3.4	n	n
O=C(CCCc1ccccn1)c1cccc2ccccc12	11.6	1.1	15.0	5.6	n	12.8	5.7	15.0	n	LXRb hcDAF ctr=n;hcDAF12 ag=9.6
COC(=O)c1ccc(-c2nc(-c3cccs3)no2)cc1	6.8	1.8	13.7	6.8	n	n	n	x	x	LXRb hcDAF ctr=n;hcDAF12 ag=n
COc1ccccc1NC(=S)N/N=C/c1ccc(O)cc1	6.1	n	19	5.5	n	16	8.4	20	n
CSc1nc(-c2ccc(Cl)cc2)c(C#N)c(=O)n1C	n	n	n	n	n	x	x	x	x
O=C1c2ccccc2S(=O)(=O)N1CC1CC(c2ccc(Cl)cc2)=NO1 (stereo unspecified)	6.7	n	15.2	4.8	n	14.1	7.5	13.8	n	LXRb hcDAF ctr=n;hcDAF12 ag=n
COc1cc(C(=O)Nc2ccc3c(c2)nc(C)n3C)cc(OC)c1OC	n	n	n	n	n	x	x	x	x
O=C(Nc1ncccc1O)c1ccc2c(c1)OCCO2	7.2	1.3	60	33	8.1	42	22	57	n	LXRb hcDAF ctr=n;hcDAF12 ag=n
Cc1ccc(OCCSc2ncccn2)c(C)c1	n	n	23	8.2	5.1	12	8.2	16	n
N#C/C(=N\Nc1cccc(F)c1)C(=O)C1CC1	n	n	n	n	n	x	x	x	x
CSCCC(=O)N1CCC(n2nccc2NC(=O)c2ccc3c(c2)OCO3)CC1	n	n	23.1	6.3	n	6.3	5.7	16.5	n
Cc1ccc(-n2c(SCc3ccc(Cl)c(Cl)c3)nnc2-c2ccc(C(C)(C)C)cc2)cc1	n	n	n	n	x	x	x	x	x
Cc1ccc2nc(-c3ccc(NC(=O)COC(=O)c4ccc(=O)[nH]c4)cc3)sc2c1	11	1.2	22	8.4	n	14	8.5	23	n	LXRb hcDAF ctr=n;hcDAF12 ag=11
CCC(=O)Nc1cc(-c2cc3ccccc3oc2=O)ccc1OC	n	n	13.8	5.0	n	9.3	6.0	15.4	n
COC(=O)C1=C(C)N(Cc2ccc(Cl)cc2)C(=S)NC1c1ccc(Br)cc1 (stereo unspecified)	n	n	n	n	x	x	x	x	x
CN(C)c1ccc2c(=O)c3ccccc3oc2n1	7.9	n	13.5	7.8	x	13.3	5.9	22.3	n	LXRb hcDAF ctr=n;hcDAF12 ag=8.4
COc1ccc(N=C2NN=C(c3c(C)[nH]c4ccccc34)CS2)cc1	n	n	n	n	n	x	x	x	x
CC1Oc2ccccc2OC1C(=O)Nc1nccs1 (stereo unspecified)	n	n	n	n	n	x	x	x	x
COCc1cc(N2CCN(C(=O)OC(C)(C)C)C[C@H]2C)ccc1N1CCS(=O)(=O)CC1	n	n	n	n	x	x	x	x	x
O=c1[nH]nc(-c2ccc(F)cc2)cc1-c1ccccc1	n	n	n	n	n	x	x	x	x

Compound activity from PubChem BioAssay.
